From PubChem BioAssay (NCATS)
Values joined by “and” are separate entries in the source; they are usually repeats but may differ in a detail not shown here. Identical values can stand only once. Values without a mark were called inactive. Results filed as inconclusive are left out. Entries that show only a call come without a potency. Active and inactive are the calls of the source. Unless noted, calls come from the whole dose curve; as a rule, active = well fitted curve in the direction sought with a large enough effect; inconclusive = small, poorly fitted or top-dose-only effect, or another doubt; inactive = no such curve, though single readings can be large; an effect the other way counts as inactive or inconclusive.

Key:
[1] = system: JEG-3; experiment: Primary qHTS to identify gynecologic anti-cancer compounds using libraries of approved drugs and bioactive compounds (AID 1345084); details: Gynecologic cancer cell panel viability, ATPlite luminescence, 48 h; series mostly up to 57.5 µM; note: nearly all actives have a fitted effect of over 55% in size
Procedure, shortened: (§1)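 In this quantitative HTS, cell killing is estimated from loss of ATP-dependent luciferase light. Cells see five compound concentrations over a 48 h exposure.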

[2] = system: OV90; experiment: as above; details: Gynecologic cancer cell panel viability, ATPlite luminescence, 48 h; series mostly up to 57.5 µM
Procedure, shortened: as §1

[3] = system: PA-1; experiment: as above; details: Gynecologic cancer cell panel viability, ATPlite luminescence, 48 h; series mostly up to 57.5 µM
Procedure, shortened: as §1

[4] = system: SKOV3; experiment: as above; details: Gynecologic cancer cell panel viability, ATPlite luminescence, 48 h; series mostly up to 57.5 µM
Procedure, shortened: as §1

[5] = system: Tov-21-G; experiment: as above; details: Gynecologic cancer cell panel viability, ATPlite luminescence, 48 h; series mostly up to 57.5 µM
Procedure, shortened: as §1

[6] = system: Tov112D; experiment: as above; details: Gynecologic cancer cell panel viability, ATPlite luminescence, 48 h; series mostly up to 57.5 µM
Procedure, shortened: as §1

[7] = Drug repurposing screens with cells derived from glioblastoma tumor samples (AID 1345199); details: GBM patient neurospheres viability, ATP luminescence, 48 h; note: nearly all actives have a fitted effect of over 40% in size; note: potency is the fitted concentration of half-maximal effect
Procedure, shortened: (§2)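 Four patient lines of CD133+ GBM neurospheres were screened at several concentrations; hits were retested in those lines plus three slower-growing GBM lines, using 48-hour treatment and ATP-based viability.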

[8] = system: astro; experiment: as above; details: viability, ATP luminescence, 48 h; series mostly up to 45.9 µM
Procedure, shortened: as §2

[9] = target: Nuclear receptor subfamily 1 group I member 2 (Rattus norvegicus) (UniProt Q9R1A7); experiment: qHTS assay for small molecule activators of the rat pregnane X receptor (rPXR) signaling pathway (AID 651751; call rule not given here); details: rPXR reporter cells, luciferase (One-Glo), 24 h
Sequence of Nuclear receptor subfamily 1 group I member 2 (Rattus norvegicus) (Q9R1A7 whole entry, looked up): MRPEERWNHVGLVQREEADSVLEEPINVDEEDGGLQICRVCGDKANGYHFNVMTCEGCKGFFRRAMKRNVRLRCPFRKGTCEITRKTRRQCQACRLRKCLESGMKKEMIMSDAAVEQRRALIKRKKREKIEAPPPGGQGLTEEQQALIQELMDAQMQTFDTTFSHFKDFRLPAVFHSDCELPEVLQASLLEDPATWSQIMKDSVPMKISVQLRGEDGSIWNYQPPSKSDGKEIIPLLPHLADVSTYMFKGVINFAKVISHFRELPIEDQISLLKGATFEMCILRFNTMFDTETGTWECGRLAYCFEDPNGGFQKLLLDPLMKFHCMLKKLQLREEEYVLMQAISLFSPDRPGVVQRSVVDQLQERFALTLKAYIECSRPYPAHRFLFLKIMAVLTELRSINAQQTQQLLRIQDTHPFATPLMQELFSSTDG

[10] = qHTS assay to identify inhibitors of the type 1 interferon - major histocompatibility complex class I in skeletal muscle: Counter screen cell viability and HiBit confirmation (AID 1347412); details: iHSKM muscle cells + IFN-b, HiBiT or CellTiter-Glo, 24 h; Viability; at 45.9 µM (top of the series); note: nearly all actives have a fitted effect of over 60% in size
Procedure, shortened: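 Luminescence read-out: Nano-Glo HiBiT lytic signal from C-terminally HiBiT-tagged HLA-B in CRISPR-edited human myoblasts, plus CellTiter Glo ATP as viability counter screen. IFN-beta 4.0 ng/ml; 24 hrs treatment at 37 C, 5% CO2.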

[11] = at 45.9 µM (top of the series), tumour line B
[12] = at 45.9 µM (top of the series), tumour line D
[13] = at 46 µM (top of the series), tumour line A
[14] = at 46.1 µM (top of the series), tumour line C
[15] = at 20 µM (top of the series), tumour line C
[16] = at 21.2 µM (top of the series), tumour line B
[17] = at 21.2 µM (top of the series), tumour line D

CN(C)C(=O)Oc1cccc([N+](C)(C)C)c1
Potency [1]: inactive | Potency [2]: inactive | Potency [3]: inactive | Potency [4]: inactive | Potency [5]: inactive | Potency [6]: inactive | activity, negative = cell killing [7, 11]: -0.104% | activity, negative = cell killing [7, 12]: 10.8% | activity, negative = cell killing [7, 13]: -24.8% | activity, negative = cell killing [7, 14]: -4.3% | Potency [8]: inactive

N[C@@H](COP(=O)(O)O)C(=O)O
Potency [1]: inactive | Potency [2]: inactive | Potency [3]: inactive | Potency [4]: inactive | Potency [5]: inactive | Potency [6]: inactive | activity, negative = cell killing [7, 11]: -4.31% | activity, negative = cell killing [7, 12]: -5.04% | activity, negative = cell killing [7, 14]: -9.92% | Potency [8]: inactive

NC(Cc1ccc(Cl)cc1)C(=O)O (stereo unspecified)
activity change, negative = cytotoxicity [1]: 1.83% [at 0.462 µM] | activity change, negative = cytotoxicity [2]: -16.1% [at 0.462 µM] | activity change, negative = cytotoxicity [3]: -4.76% [at 0.462 µM] | activity change, negative = cytotoxicity [4]: 0.0141% [at 0.462 µM] | activity change, negative = cytotoxicity [5]: 11.9% [at 0.462 µM] | activity change, negative = cytotoxicity [6]: 2.14% [at 0.462 µM] | activity, negative = cell killing [7, 11]: -4.29% | activity, negative = cell killing [7, 12]: -0.449% | activity, negative = cell killing [7, 13]: -31.7% | activity, negative = cell killing [7, 14]: 0.887% | Potency [8]: inactive

CCCCNC(=O)NS(=O)(=O)c1ccc(C)cc1
Potency [1]: inactive | Potency [2]: inactive | Potency [3]: inactive | Potency [4]: inactive | Potency [5]: inactive | Potency [6]: inactive | activity, negative = cell killing [7, 11]: -7.32% | activity, negative = cell killing [7, 12]: -11.9% | activity, negative = cell killing [7, 13]: -4.33% | activity, negative = cell killing [7, 14]: 8.27% | Potency [8]: inactive | max response [9]: -1.54% and 0.831%

CCCCCN(CCCCC)C(=O)C(CCC(=O)O)NC(=O)c1ccc(Cl)c(Cl)c1 (stereo unspecified)
Potency [1]: inactive | Potency [2]: inactive | Potency [3]: inactive | Potency [4]: inactive | Potency [5]: inactive | Potency [6]: inactive | activity, negative = cell killing [7, 11]: -4.86% | activity, negative = cell killing [7, 12]: -12.8% | activity, negative = cell killing [7, 14]: -26.2% | Potency [8]: inactive

CO[C@@]1(NC(=O)CSCC#N)C(=O)N2C(C(=O)O)=C(CSc3nnnn3C)CS[C@@H]21
Potency [1]: inactive | Potency [2]: inactive | Potency [3]: inactive | Potency [4]: inactive | Potency [5]: inactive | Potency [6]: inactive | activity, negative = cell killing [7, 11]: -13.1% | activity, negative = cell killing [7, 12]: -14.3% | activity, negative = cell killing [7, 13]: -28.8% | Potency [8]: inactive

Nc1c2c(nc3ccccc13)CCCC2O (stereo unspecified)
Potency [1]: inactive | Potency [2]: inactive | Potency [3]: inactive | Potency [4]: inactive | Potency [5]: inactive | Potency [6]: inactive | activity, negative = cell killing [7, 11]: 4.45% | activity, negative = cell killing [7, 12]: 4.03% | activity, negative = cell killing [7, 14]: -7.2% | Potency [8]: inactive

CCn1cc(C(=O)O)c(=O)c2cc3c(cc21)OCO3
Potency [1]: inactive | Potency [2]: inactive | Potency [3]: inactive | Potency [4]: inactive | Potency [5]: inactive | Potency [6]: inactive | activity, negative = cell killing [7, 11]: -1.33% | activity, negative = cell killing [7, 12]: -1.7% | activity, negative = cell killing [7, 13]: -12.9% | activity, negative = cell killing [7, 14]: -10% | Potency [8]: inactive

CC(C)(Oc1ccc(CCNC(=O)c2ccc(Cl)cc2)cc1)C(=O)O
Potency [1]: inactive | Potency [2]: inactive | Potency [3]: inactive | Potency [4]: inactive | Potency [5]: inactive | Potency [6]: inactive | activity, negative = cell killing [7, 15]: 15.6% | activity, negative = cell killing [7, 16]: -6.51% | activity, negative = cell killing [7, 17]: 0.604% | activity, negative = cell killing ([7]; at 21.3 µM (top of the series), tumour line A): -25.9% | Potency [8]: inactive | max response [9]: -5.47%

C[C@]12C=CC(=O)C=C1CC[C@H]1[C@@H]3C[C@@H](O)[C@](O)(C(=O)CO)[C@@]3(C)C[C@H](O)[C@@]12F
Potency [1]: inactive | Potency [2]: inactive | Potency [3]: inactive | Potency [4]: inactive | Potency [5]: inactive | Potency [6]: inactive | activity, negative = cell killing [7, 11]: -11.4% | activity, negative = cell killing [7, 12]: -6.95% | activity, negative = cell killing [7, 13]: -27.1% | activity, negative = cell killing [7, 14]: 7.27% | Potency [8]: inactive | activity change, negative = inhibition [10]: 8.47% | max response [9]: 3.64%

NC(=O)c1cn(Cc2c(F)cccc2F)nn1
Potency [1]: inactive | Potency [2]: inactive | Potency [3]: inactive | Potency [4]: inactive | Potency [5]: inactive | Potency [6]: inactive | activity, negative = cell killing [7, 11]: -2.3% | activity, negative = cell killing [7, 12]: -3.04% | activity, negative = cell killing [7, 13]: -26.2% | activity, negative = cell killing [7, 14]: -19.6% | Potency [8]: inactive

CN1C[C@H](C(=O)N[C@]2(C)O[C@@]3(O)[C@@H]4CCCN4C(=O)[C@H](Cc4ccccc4)N3C2=O)C[C@@H]2c3cccc4[nH]cc(c34)C[C@H]21
Potency [1]: inactive | Potency [2]: inactive | Potency [3]: inactive | Potency [4]: inactive | Potency [5]: inactive | Potency [6]: inactive | activity, negative = cell killing [7, 11]: -29.3% | activity, negative = cell killing [7, 14]: 4.11% | Potency ([7]; tumour line A): 10 µM (active) | Potency [8]: inactive

Cc1ccc(S(=O)(=O)NC(=O)NN2CCCCCC2)cc1
Potency [1]: inactive | Potency [2]: inactive | Potency [3]: inactive | Potency [4]: inactive | Potency [5]: inactive | Potency [6]: inactive | activity, negative = cell killing [7, 11]: 5.62% | activity, negative = cell killing [7, 12]: 15.6% | activity, negative = cell killing [7, 13]: -3.14% | activity, negative = cell killing [7, 14]: -5.87% | Potency [8]: inactive | max response [9]: 0.57%

Cc1cccc(C)c1NC(=O)C(C)N (stereo unspecified)
Potency [1]: inactive | Potency [2]: inactive | Potency [3]: inactive | Potency [4]: inactive | Potency [5]: inactive | Potency [6]: inactive | activity, negative = cell killing [7, 15]: 6.4% | activity, negative = cell killing [7, 16]: -16.9% | activity, negative = cell killing [7, 17]: 1.82% | Potency [8]: inactive

CN=C(NC#N)NCCSCc1nc[nH]c1C
Potency [1]: inactive | Potency [2]: inactive | Potency [3]: inactive | Potency [4]: inactive | Potency [5]: inactive | Potency [6]: inactive | activity, negative = cell killing [7, 11]: -8.34% | activity, negative = cell killing [7, 12]: -15.2% | activity, negative = cell killing [7, 13]: -11.7% | activity, negative = cell killing [7, 14]: -4.17% | Potency [8]: inactive | max response [9]: 5.73%

CCOC(=O)c1cnc2c(cnn2CC)c1NN=C(C)C
Potency [1]: inactive | Potency [2]: inactive | Potency [3]: inactive | Potency [4]: inactive | Potency [5]: inactive | Potency [6]: inactive | activity, negative = cell killing [7, 11]: -11.6% | activity, negative = cell killing [7, 12]: -28.3% | activity, negative = cell killing [7, 14]: -18.1% | Potency ([7]; tumour line A): 11.2 µM (active) | Potency [8]: inactive
